This passage reports binding signal results from paper PMC5700166.

Common to all, as to assay: protein-binding microarray (PBM); PBM: ~300 nM protein, 6 mM HEPES pH 7.8, 80 mM KCl, 0.5 mM EDTA, 0.5 mM EGTA, 6% glycerol, 35 ng/ul poly-dIdC, 1% milk, 1 h, room temperature; Ap Aiptasia and Nv Nematostella (sea anemones) / Co Capsaspora / Aq Amphimedon (sponge) / Dm Drosophila / Hu human; RHD is the Rel homology domain; high values mean tight binding
Conditions in all cases: dsDNA, one strand shown

One assay addresses T1, GST-Ap-NF-kB RHD (Exaiptasia pallida (Aiptasia), UniProt A0A913YAJ5 2-422).
T1 sequence: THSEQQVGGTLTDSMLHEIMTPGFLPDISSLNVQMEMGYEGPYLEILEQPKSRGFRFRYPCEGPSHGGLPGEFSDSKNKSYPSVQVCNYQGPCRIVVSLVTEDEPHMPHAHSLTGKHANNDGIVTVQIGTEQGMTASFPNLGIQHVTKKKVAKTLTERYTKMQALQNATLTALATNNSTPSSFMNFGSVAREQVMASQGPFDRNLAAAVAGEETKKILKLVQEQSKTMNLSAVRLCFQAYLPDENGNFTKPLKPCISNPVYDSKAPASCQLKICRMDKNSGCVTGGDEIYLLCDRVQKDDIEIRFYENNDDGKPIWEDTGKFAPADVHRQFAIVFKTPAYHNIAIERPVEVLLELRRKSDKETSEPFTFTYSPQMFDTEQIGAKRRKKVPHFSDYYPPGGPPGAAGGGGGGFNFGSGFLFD

The target in assay [1] is T2, GST-Nv-NF-kB (Cys allele) (Nematostella vectensis, UniProt E5G601 2-411).
T2 sequence: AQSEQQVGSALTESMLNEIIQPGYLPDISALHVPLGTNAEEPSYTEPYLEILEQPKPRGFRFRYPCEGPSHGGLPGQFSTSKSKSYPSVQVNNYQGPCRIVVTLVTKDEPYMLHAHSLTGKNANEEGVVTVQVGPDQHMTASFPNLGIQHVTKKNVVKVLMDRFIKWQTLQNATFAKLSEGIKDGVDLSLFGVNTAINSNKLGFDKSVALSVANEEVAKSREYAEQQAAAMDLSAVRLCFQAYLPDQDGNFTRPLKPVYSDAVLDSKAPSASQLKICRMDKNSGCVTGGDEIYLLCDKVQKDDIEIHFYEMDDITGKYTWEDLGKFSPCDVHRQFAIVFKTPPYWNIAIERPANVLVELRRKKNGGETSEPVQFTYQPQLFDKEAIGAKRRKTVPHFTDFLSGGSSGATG

The target of assay [2] is T3, GST-Nv-NF-kB (Ser allele) (Nematostella vectensis, UniProt A7UNT2 2-411).
T3 sequence: T2 sequence with Q21R, C66S, S207N, E215Q, V217A, E225K, A268E, D399E

A further assay deals with T4, GST-Co-NF-kB (Capsaspora owczarzaki, UniProt F1ARL5 200-546).
T4 sequence: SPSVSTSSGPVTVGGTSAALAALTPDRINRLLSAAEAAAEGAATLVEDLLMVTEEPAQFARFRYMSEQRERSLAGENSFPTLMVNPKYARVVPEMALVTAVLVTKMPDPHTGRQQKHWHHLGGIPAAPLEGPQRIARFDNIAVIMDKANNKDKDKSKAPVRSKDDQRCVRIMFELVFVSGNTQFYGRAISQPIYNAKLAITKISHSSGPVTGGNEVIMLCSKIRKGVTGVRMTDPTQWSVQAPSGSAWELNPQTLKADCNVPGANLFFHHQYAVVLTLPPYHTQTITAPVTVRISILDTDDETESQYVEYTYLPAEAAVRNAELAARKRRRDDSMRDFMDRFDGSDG

The target in a further assay is T5, GST-Dm-Relish (Drosophila melanogaster, UniProt Q94527 99-473).
T5 sequence: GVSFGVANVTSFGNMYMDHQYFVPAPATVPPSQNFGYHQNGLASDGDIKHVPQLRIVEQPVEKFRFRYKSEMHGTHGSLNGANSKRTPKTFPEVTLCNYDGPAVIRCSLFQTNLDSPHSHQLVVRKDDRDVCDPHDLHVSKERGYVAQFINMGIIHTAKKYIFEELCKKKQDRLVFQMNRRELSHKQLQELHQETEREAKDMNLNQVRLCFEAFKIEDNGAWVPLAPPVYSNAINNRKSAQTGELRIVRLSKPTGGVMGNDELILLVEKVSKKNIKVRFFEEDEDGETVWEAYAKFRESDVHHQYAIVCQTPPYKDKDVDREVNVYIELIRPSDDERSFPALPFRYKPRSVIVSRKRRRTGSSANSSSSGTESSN

The target in the next assay is T6, GST-Aq-NF-kB (Amphimedon queenslandica, UniProt A9Y5G7 2-389).
T6 sequence: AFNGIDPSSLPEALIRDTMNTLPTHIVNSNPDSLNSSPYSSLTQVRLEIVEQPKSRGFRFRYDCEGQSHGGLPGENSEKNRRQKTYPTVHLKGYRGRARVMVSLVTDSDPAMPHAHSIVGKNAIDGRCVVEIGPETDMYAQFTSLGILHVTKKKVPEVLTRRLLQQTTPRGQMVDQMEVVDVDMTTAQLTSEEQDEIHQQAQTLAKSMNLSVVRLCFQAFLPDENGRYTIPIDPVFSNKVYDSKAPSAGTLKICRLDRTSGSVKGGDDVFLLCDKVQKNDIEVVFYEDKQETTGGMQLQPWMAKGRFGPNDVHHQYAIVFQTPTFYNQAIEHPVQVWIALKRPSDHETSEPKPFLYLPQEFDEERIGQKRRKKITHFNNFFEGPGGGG

The next assay deals with GST-Hu-p50 (Homo sapiens, UniProt P19838 7-356).
GST-Hu-p50, sequence (P19838 7-356): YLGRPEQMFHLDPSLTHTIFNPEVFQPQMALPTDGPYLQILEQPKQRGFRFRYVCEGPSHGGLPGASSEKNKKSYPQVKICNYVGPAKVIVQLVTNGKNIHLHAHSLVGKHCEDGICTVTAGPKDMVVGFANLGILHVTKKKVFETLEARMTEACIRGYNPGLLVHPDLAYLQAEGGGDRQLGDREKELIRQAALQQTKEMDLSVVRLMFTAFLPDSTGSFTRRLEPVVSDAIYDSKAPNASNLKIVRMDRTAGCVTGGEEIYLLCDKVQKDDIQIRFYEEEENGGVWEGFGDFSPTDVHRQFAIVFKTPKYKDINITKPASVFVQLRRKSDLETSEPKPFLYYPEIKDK

Numbering of substitutions follows the chain as printed.

Regarding “CCGATTAACATCAAAATATTCCCTGATGTTAATCGGGTCTTGATTCGCTTGACGCTGCTG”, the binding signal with GST-Ap-NF-kB RHD worked out at 6.25 z-score; in assay [1] it was 7.36 z-score; in assay [2], 7.68 z-score; with GST-Co-NF-kB, 4.81 z-score; with GST-Dm-Relish, 4.34 z-score; in the assay with GST-Aq-NF-kB, 6.27 z-score. Moreover, the binding signal with GST-Hu-p50 stood at 4.33 z-score.
In the case of “CCGATTAACATCAAAATCCCCCGTGATGTTAATCGGGTCTTGATTCGCTTGACGCTGCTG”, the binding signal was 9.02 z-score in the assay with GST-Ap-NF-kB RHD; 9.33 z-score in assay [1]; 10.1 z-score in assay [2]; 8.56 z-score with GST-Co-NF-kB; 9.89 z-score with GST-Dm-Relish; 7.76 z-score in the assay with GST-Aq-NF-kB. In the assay with GST-Hu-p50, this sequence showed a binding signal of 8.02 z-score.
“CCGATTAACATCAAGTCTCCCCCTGATGTTAATCGGGTCTTGATTCGCTTGACGCTGCTG”: the binding signal with GST-Ap-NF-kB RHD was determined as 6.67 z-score; in assay [1] it was 5.33 z-score; in assay [2], 7.25 z-score; with GST-Co-NF-kB, 8.63 z-score; with GST-Dm-Relish, 2.82 z-score; with GST-Aq-NF-kB, 4.5 z-score. Moreover, the binding signal in the assay with GST-Hu-p50 worked out at 5.75 z-score.
Regarding “CCGATTAACATCAGGGGGGGCAATGATGTTAATCGGGTCTTGATTCGCTTGACGCTGCTG”, the binding signal was 4.42 z-score with GST-Ap-NF-kB RHD; 3.92 z-score in assay [1]; 3.15 z-score in assay [2]; 4.99 z-score with GST-Co-NF-kB; 4.29 z-score with GST-Dm-Relish; 3.72 z-score with GST-Aq-NF-kB. The sequence also had a binding signal in the assay with GST-Hu-p50 of 3.8 z-score.
As to “CCGATTAACATCACATAATCCCCTGATGTTAATCGGGTCTTGATTCGCTTGACGCTGCTG”, the binding signal came out at 7.93 z-score with GST-Ap-NF-kB RHD; 9.03 z-score in assay [1]; 9.99 z-score in assay [2]; 3.86 z-score with GST-Co-NF-kB; 6.27 z-score in the assay with GST-Dm-Relish; 6.55 z-score in the assay with GST-Aq-NF-kB. Further, the binding signal with GST-Hu-p50 is 6.8 z-score.
In the case of “CCGATTAACATCAAAGGACCCCCTGATGTTAATCGGGTCTTGATTCGCTTGACGCTGCTG”, the binding signal with GST-Ap-NF-kB RHD was 4.81 z-score; in assay [1] it was 2.82 z-score; in assay [2], 3.92 z-score; with GST-Co-NF-kB, 2.19 z-score; with GST-Dm-Relish, 4.18 z-score; in the assay with GST-Aq-NF-kB, 3.79 z-score. For the same sequence, the binding signal with GST-Hu-p50 came to 3.2 z-score.
Take “CCGATTAACATCAGCTTCCCCCCTGATGTTAATCGGGTCTTGATTCGCTTGACGCTGCTG”: the binding signal with GST-Ap-NF-kB RHD stood at 5.3 z-score; in assay [1], 4.97 z-score; in assay [2], 5.68 z-score; in the assay with GST-Co-NF-kB, 7.68 z-score; with GST-Dm-Relish, 4.2 z-score; with GST-Aq-NF-kB, 4.55 z-score. The same sequence returned a binding signal with GST-Hu-p50 of 4.95 z-score.
For the sequence “CCGATTAACATCAAGGGAATTTCTGATGTTAATCGGGTCTTGATTCGCTTGACGCTGCTG”, the binding signal worked out at 6.34 z-score in the assay with GST-Ap-NF-kB RHD; 8.61 z-score in assay [1]; 8.46 z-score in assay [2]; 4.25 z-score with GST-Co-NF-kB; 5.45 z-score with GST-Dm-Relish; 7.24 z-score with GST-Aq-NF-kB. The same sequence yielded a binding signal in the assay with GST-Hu-p50 of 5.75 z-score.
Regarding “CCGATTAACATCAAAAACTTCCCTGATGTTAATCGGGTCTTGATTCGCTTGACGCTGCTG”, the binding signal was 5.3 z-score with GST-Ap-NF-kB RHD; 5.84 z-score in assay [1]; 6.81 z-score in assay [2]; 3.89 z-score in the assay with GST-Co-NF-kB; 5.16 z-score with GST-Dm-Relish; 6.27 z-score with GST-Aq-NF-kB. In the assay with GST-Hu-p50, this sequence displayed a binding signal of 4.68 z-score.
As for “CCGATTAACATCAGGGGGACTACTGATGTTAATCGGGTCTTGATTCGCTTGACGCTGCTG”, the binding signal amounted to 6.49 z-score with GST-Ap-NF-kB RHD; 4.44 z-score in assay [1]; 4.46 z-score in assay [2]; 4.53 z-score with GST-Co-NF-kB; 6.39 z-score with GST-Dm-Relish; 5.25 z-score with GST-Aq-NF-kB. In the assay with GST-Hu-p50, the binding signal came out at 4.55 z-score.
As for “CCGATTAACATCAGGGAAATCTATGATGTTAATCGGGTCTTGATTCGCTTGACGCTGCTG”, the binding signal in the assay with GST-Ap-NF-kB RHD is 3.65 z-score; in assay [1], 5.31 z-score; in assay [2] it was 6.44 z-score; with GST-Co-NF-kB it was 4.52 z-score; with GST-Dm-Relish, 1.64 z-score; in the assay with GST-Aq-NF-kB, 4.71 z-score. The sequence further had a binding signal in the assay with GST-Hu-p50 of 4.1 z-score.
As for “CCGATTAACATCAGGATTTCCCCTGATGTTAATCGGGTCTTGATTCGCTTGACGCTGCTG”, the binding signal came out at 10 z-score with GST-Ap-NF-kB RHD; 11.1 z-score in assay [1]; 11.4 z-score in assay [2]; 7.55 z-score with GST-Co-NF-kB; 9.64 z-score with GST-Dm-Relish; 9.68 z-score with GST-Aq-NF-kB. In addition, the binding signal with GST-Hu-p50 was 7.53 z-score.
